Measured values published in PubChem BioAssay AID624330 (Southern Research Specialized Biocontainment Screening …, 2012).
Screen size: about 340,000 compounds; about 2,100 (0.62%) were called active.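 How the source made its calls: active means first-screen hits whose inhibition reached a set limit at any dose in the follow-up dose series; inconclusive means inhibition above the set first-screen limit but never retested; inactive means the rest.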 These entries were drawn from the full list. Entries with a potency or affinity are not part of this list.

Molecular target: Rac GTPase-activating protein 1 (Homo sapiens) (UniProt Q9H0H5)
Test: MgcRacGAP GTPase-activating activity inhibitors, confirmation, biochemical, ADP Hunter fluorescence, primary and confirmatory (AID 624330);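 further: fluorescence reports GDP produced by GAP-driven GTP hydrolysis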
Settings: MgcRacGAP-stimulated Rac1 GTP hydrolysis, at 30 µM, hits give high values, GST-tagged Rac1 F28L mutant substrate

Chain of Rac GTPase-activating protein 1 (Homo sapiens) (Q9H0H5 whole entry, looked up): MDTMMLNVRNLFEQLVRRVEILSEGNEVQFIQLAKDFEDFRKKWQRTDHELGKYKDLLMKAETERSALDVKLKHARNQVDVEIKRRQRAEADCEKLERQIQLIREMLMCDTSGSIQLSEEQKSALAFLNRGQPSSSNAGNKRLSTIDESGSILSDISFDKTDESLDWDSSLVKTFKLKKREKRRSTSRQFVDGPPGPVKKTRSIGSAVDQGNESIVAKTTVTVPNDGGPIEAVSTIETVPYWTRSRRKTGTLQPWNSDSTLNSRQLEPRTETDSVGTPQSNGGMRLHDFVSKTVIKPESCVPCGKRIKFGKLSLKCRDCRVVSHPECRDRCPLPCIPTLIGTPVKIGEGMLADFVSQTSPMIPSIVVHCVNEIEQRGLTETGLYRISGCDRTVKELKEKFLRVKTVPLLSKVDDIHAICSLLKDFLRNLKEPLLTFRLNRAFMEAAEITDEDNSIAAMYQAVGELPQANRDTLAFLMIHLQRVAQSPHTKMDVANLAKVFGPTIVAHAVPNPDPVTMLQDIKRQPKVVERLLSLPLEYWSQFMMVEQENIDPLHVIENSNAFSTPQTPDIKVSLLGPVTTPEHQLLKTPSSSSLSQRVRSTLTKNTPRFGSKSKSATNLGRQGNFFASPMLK

inhibition, inactive:
COc1ccc(NC(=O)C2CCN(S(=O)(=O)c3c(C)noc3C)CC2)cc1 8.66%
Cc1cc(C)n2nc(CC(=O)NNC(=O)COc3cccc(C)c3C)nc2n1 -3.96%
CCCCOCCCNC(=O)c1ccc(OC)cc1 4.46%
Cc1cc(Cl)ccc1N(CC(=O)N(C)Cc1ccccc1)S(C)(=O)=O 18.6%
CCC(SC1=N/C(=C/c2ccccc2OC)C(=O)N1c1ccccc1)C(=O)Nc1cc(C)on1 (stereo not drawn) 12.8%
O=c1[nH]c(SCc2ccccc2)nc2c1cnn2-c1ccc(F)cc1 14%
Cc1cc(C)n2nc(C(=O)OCC(=O)N(C)CC(=O)Nc3ccccc3Cl)nc2n1 1.5%
CC(C)CO/C(=N/S(=O)(=O)c1ccccc1)c1ccccc1 5.75%
CS/C(=N\S(=O)(=O)c1ccccc1)c1ccccc1 5.35%
COc1cc(/C=N/NC(=O)C2c3ccccc3Oc3ccccc32)ccc1O 5.77%
O=C(N/N=C\c1cccnc1)C1c2ccccc2Oc2ccccc21 3.36%
Cn1cc(CN2CCC(C(=O)Nc3cccc(-c4cccc(F)c4)c3)CC2)cn1 5.69%
c1ccc(NC2=NCCN2CC2CCCCCC2)cc1 7.17%
O=C(CSc1nnc(-c2cccnc2)o1)Nc1cccc(Cl)c1 4.31%
N#Cc1cccc(NC(=O)CCN2C(=O)C3CCCCC3C2=O)c1 (stereo not drawn) -0.53%
O=C1/C(=C/c2ccc(N3CCCC3)cc2)NC(=S)N1C1CC1 27.1%
O=C1NC(=O)N(c2ccc(Cl)cc2)C(=O)/C1=C/c1ccc2c(c1)CCN2Cc1ccccc1Cl 10.3%
COc1ccc(NC(=O)Nc2ccc3c(c2)C(=O)N([C@H](C)CO)C[C@H](C)[C@@H](CN(C)S(C)(=O)=O)O3)cc1 11.1%
O=S(N1CCCCC1)C12CC3CC(CC(C3)C1)C2 (stereo not drawn) -0.65%
CSC1=C(C#N)C(=O)NC(c2ccccc2O)S1 (stereo not drawn) 25.9%
COc1cccc(NC2=C(C#N)C(=O)NC(c3cccc(OC)c3O)S2)c1 (stereo not drawn) 36.1%
O=C(CCCN1C(=O)c2ccccc2C1=O)Nc1cccc(S(=O)(=O)NC2=NCCC2)c1 9.21%
Cc1ccc(C)c(NC(=O)COC(=O)CCC(=O)c2cccs2)c1 -3.89%
COc1cccc(CNCc2ccc(C(=O)O)cc2)c1OC 1.24%
Cc1cc(=O)oc(C)c1C(=O)NCCCN1CCN(c2ccccc2F)CC1 6.67%
CCOC(=O)c1[nH]c2ccc(OC)cc2c1C 7.86%
CCOC(=O)c1[nH]c2ccc(C)cc2c1N=CN(CC)CC 17.7%
CCOC(=O)c1[nH]c2cc(OC)c(OC)cc2c1NC(=O)c1nonc1C 9.89%
CCOC(=O)c1[nH]c2ccc(C)cc2c1N=C(C)N(C)C 9.84%
COc1ccc(NC(=O)NNC(=O)c2cc3ccccc3cc2O)cc1 11.5%
NC(=O)C1CCCN(S(=O)(=O)c2ccc3ccccc3c2)C1 (stereo not drawn) 2.91%
Cc1onc(-c2ccccc2)c1-c1n[nH]c(=S)n1-c1ccc(C(=O)O)cc1 5.16%
CC(=O)Nc1ccc(S(=O)(=O)N(C)S(=O)(=O)c2ccc(F)cc2)cc1 10.5%
CC(=O)c1cc(CN2CCN(Cc3ccc(C)cc3)C(CCO)C2)cs1 (stereo not drawn) 11.3%
c1ccc2cc(CN3CCOCC3)ccc2c1 1.35%
O=S(=O)(c1ccc2ccccc2c1)N1CCN(CCO)CC1 1.28%
O=[N+]([O-])c1ccccc1CN1CCN(Cc2ccc3ccccc3c2)CC1 28.3%
CC(CCN1CCN(c2ccccc2)CC1)c1ccccc1 (stereo not drawn) 0.31%
CC(CCN1CCOCC1)c1ccccc1 (stereo not drawn) 22.5%
CCOC(=O)N1CCN(Cc2ccc3ccccc3c2)CC1 28.6%
CC1c2[nH]c3ccccc3c2CCN1S(C)(=O)=O (stereo not drawn) 1.37%
Cc1ccc2cc(/C=N/NC(=O)c3ccc(F)cc3)c(Cl)nc2c1 5.25%
Cc1ccccc1NS(=O)(=O)c1cc(C(=O)Nc2cccc([N+](=O)[O-])c2)ccc1C 8.26%
O=C(Nc1cccc(-c2cccc(Cl)c2)c1)C1CCN(Cc2ccccn2)CC1 2.6%
CC(NS(=O)(=O)CCNC(=O)c1ccccc1)c1ccccc1 (stereo not drawn) 4.33%
CC(=O)Nc1ccc(S(=O)(=O)N[C@@H](C)C(=O)OCC(=O)c2ccc(Br)s2)cc1 16.7%
CCn1nnnc1Oc1ccc(Cl)cc1 1.61%
S=c1[nH]nc(-c2cccnc2)n1/N=C/C=C/c1ccco1 21.5%
COc1cccc(/C=N/n2c(SC)nnc2-c2ccccc2)c1O 22.8%
Cc1ccc(CN2CCN(/N=C/c3ccc(C(=O)O)cc3)CC2)cc1 8.13%
C(=N/n1c2ccccc2c2ccccc21)/c1ccco1 14.3%
Cc1nnc(C)n1/N=C/c1ccc(C(=O)O)cc1 7.46%
Oc1ccccc1/C=N/n1c2ccccc2c2ccccc21 8.39%
S=c1[nH]nc(-c2ccccc2)n1/N=C/C=C/c1ccco1 30.9%
Cc1cc(C)n(-c2nnc(C)n2/N=C/c2ccco2)n1 2.53%
NC(=O)COC(=O)c1cccc(S(=O)(=O)N2CCN(c3ccccc3)CC2)c1 7.91%
Cc1ccc(OCC(=O)NNC(=O)c2ccc(NC(=O)C3CC3)cc2)c(C)c1 7.97%
CC(=O)c1cccc(NS(=O)(=O)c2c(C)n[nH]c2C)c1 7.62%
CC(=O)Nc1ccc2c(c1)N(S(=O)(=O)c1cccs1)CCC2 4.49%
CC(C)OCCCNC(=O)c1ccc(CS(=O)(=O)Cc2ccccc2F)o1 3.97%
Cc1nc(N2CCN(c3ccccc3)CC2)nc2c1C(=O)CCC2 5.63%
CCN1C(=O)/C(=C/c2c(C)nn(C)c2C)SC1=S 0.43%
O=C(O)c1ccc(Nc2ncnc3ccccc23)cc1 7.58%
Cc1cccc(NC(=O)CNC(=O)COC(=O)c2ccco2)c1C -0.7%
c1ccc(C[C@H]2CN=C(Nc3ccccc3)N2CC2CCCCC2)cc1 3.05%
Cc1ccccc1-n1nc(C(=O)O)cc1-c1ccccc1 3.4%
O=C(NCCc1ccccc1)c1ccc(-c2ccccc2Cl)o1 5.22%
Cc1ccc(/C=N/n2c(-c3ccncc3)n[nH]c2=S)cc1 5.7%
Cc1nnc(C)n1/N=C/c1ccccc1 6.18%
S=c1[nH]nc(-c2cccnc2)n1/N=C/C=C/c1ccccc1 5.39%
Cc1nnc(C)n1/N=C/C=C/c1ccccc1 1.05%
CC1CCN(C(=O)C2CCN(S(=O)(=O)c3cccs3)CC2)CC1 6.45%
CCc1cc(C(=O)N2CCCC(C(=O)c3cccc(OC(C)C)c3)C2)n(C)n1 (stereo not drawn) 9.3%
Cc1ccc2c(CC(=O)N3CCN(S(=O)(=O)c4ccccc4)CC3)coc2c1 5.1%
COc1ccc2c(CC(=O)N3CCN(S(=O)(=O)c4ccc(F)cc4)CC3)coc2c1 1.15%
N#Cc1ccccc1S(=O)(=O)N1CCN(C(=O)Cc2n[nH]c(=O)c3ccccc23)CC1 1.94%
N#Cc1ccccc1S(=O)(=O)N1CCN(C(=O)CCc2ccccc2)CC1 6.33%
CCCn1c(N2CCN(C(=O)/C=C/C(=O)O)CC2)nc2ccccc21 10.8%
NC(=O)COC(=O)CCSc1ccc(Cl)cc1 5.12%
COC/C=C/C1=CC2=CC(=O)C(C)(OC(=O)c3cnc4ccccc4n3)C(=O)C2=CN1Cc1ccco1 (stereo not drawn) 11%
COc1nonc1NC(=O)CSc1nc2ccccc2[nH]1 9.74%
Oc1cccc(Nc2c3ccccc3nc3ccccc23)c1 16.7%
c1ccc(Nc2cccc(Nc3ccccc3)c2)cc1 19.8%
OC1(CC#CCN2CCCCC2)c2ccccc2-c2ccccc21 11.1%
O=C(c1ccco1)N1N=C2CCCCCC2C1(O)C(F)(F)F (stereo not drawn) 1.94%
Cc1ccc(OCCOCCNC(C)(C)C)c([N+](=O)[O-])c1 29.6%
C=CCNCCCCOc1ccc(C)cc1[N+](=O)[O-] 14%
Cc1ccc(OCCOCCN2CCN(C)CC2)c([N+](=O)[O-])c1 31.9%
Cc1ccc(OCCN2CCNCC2)c([N+](=O)[O-])c1 21.6%
Cc1cc(C)n(CCCN2CCC(C(=O)Nc3cccc(-c4cccc(F)c4)c3)CC2)n1 11.5%
Cc1ccccc1C(=O)NC1CC2CCCC(C1)N2Cc1ccccc1Cl (stereo not drawn) 11.5%
Cc1c(C(=O)NCC(c2ccco2)N(C)C)oc2c(Cl)cccc12 (stereo not drawn) 5.84%
COc1cc2c(cc1OC)C1=C(C#N)CC/C(=N\S(=O)(=O)c3cccc(Cl)c3)N1CC2 4.99%
CC(C)CNC(=O)CN1C(=O)NC2(CCc3ccccc32)C1=O (stereo not drawn) 10.8%
CN1C(=O)/C(=C\C=C2/CCCN2C)N(C)C1=S 28.8%
CN1C(=O)/C(=C/C=C2\SCCN2C)OC1=S 8.62%
CCN1C(=O)/C(=C/C=C2/CCCN2C)OC1=S 5.72%
CN1CCS/C1=C\C=C1/SC(=S)N(CC(=O)O)C1=O 16.9%
